In PubChem BioAssay AID492997 (Johns Hopkins Ion Channel Center, 2010) one finds inhibition data, which are given here for 63 molecules.

The inhibition is the share of the control response that was lost under treatment.

Among all 4,900 compounds or so, about 2,000 (41%) were called active.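 Rule for the calls: active = thallium signal drop beyond 5 SD of the untreated control mean, on both duplicate plates; inactive = the rest.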 So high a share suggests a set chosen from earlier hits. Only a sample is shown.

This test can be described thus: nonspecific activity without KCNK9 expression – cell-based, second counter screen, non-induced KCNK9-HEK293, counter-screen for KCNK9 inhibitor project, confirmation (AID 492997).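 For inhibition: plate controls were buffer only IC0 wells for no effect and SID17386958 at its maximal inhibitory level for full effect.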 Particulars: non-induced KCNK9-HEK293, FluxOR thallium flux, at 10 µM; active compounds read high. (A counterscreen serves to expose hits that act by an unwanted route or on another target.)
For `COc1ccc(CCNC(=O)c2ccccc2OCc2ccccc2)cc1`, the inhibition is 40% (active).

In the case of `COc1cccc(CN(C)C(=O)CC23CC4CC(CC(C4)C2)C3)c1OC`, the inhibition entry is “inactive”.

Consider `COC(=O)c1cccc(C(=O)N2CCCC(Nc3ccc4c(c3)OCCO4)C2)c1` (stereo not drawn), for which the inhibition entry was “inactive”.

With `CCOC(=O)c1c(NC(=O)CSc2cn(CC)c3ccccc23)sc2c1CCC2`, the inhibition entry was “inactive”.

For `Cc1onc(-c2ccc(Cl)cc2)c1-c1ccnn1S(=O)(=O)c1ccc(Cl)cc1`, the inhibition was 46.5% (active).

Consider `O=C1c2ccccc2S(=O)(=O)N1CC(O)Cn1c2ccccc2c2ccccc21` (stereo not drawn), for which the inhibition result was “inactive”.

For the molecule `CCOc1ccc2[nH]c(=O)c(CN(Cc3nnnn3CCc3ccccc3)CC3CCCO3)cc2c1` (stereo not drawn), the inhibition entry is “inactive”.

As to `CCCCCCCCCCOC(=O)Cn1c(COc2ccc(C)cc2)[n+](C)c2ccccc21`, the inhibition entry is “inactive”.

As for `COc1ccccc1NC(=O)CSc1nc2sc(C)c(C)c2c(=O)n1Cc1ccco1`, the inhibition was 38.5% (active).

`O=C(Oc1ccc(Br)cc1C(=S)N1CCOCC1)c1cccc([N+](=O)[O-])c1`: the inhibition result was “inactive”.

Take `CCOC(=O)N/N=C/c1cn(Cc2ccccc2Cl)c2ccccc12`: the inhibition was 25.5% (active).

As to `CCc1ccccc1NC(=O)/C(=C/c1ccccc1)c1ccccc1`, the inhibition is 51.5% (active).

On to `CCOc1cccc(OCCCOc2cccc3cccnc23)c1`, for which the inhibition entry is “inactive”.

With `COc1ccc(-c2n[nH]c3c2CN(C(=O)c2ccc(F)cc2)CC3)cc1`, the inhibition result was “inactive”.

For `Cc1cccc(NC(=O)c2sc3nc4c(c(-c5ccco5)c3c2N)CCC4)c1`, the inhibition is 38.5% (active).

On to `COc1ccc(C(C)=O)cc1COc1ccc(Cl)c(C)c1`, for which the inhibition was 37% (active).

As for `O=C1/C(=C/c2ccc(F)cc2)SC(=S)N1NS(=O)(=O)c1ccccc1`, the inhibition entry was “inactive”.

Regarding `Cc1ccc2c(c1)N(C(=O)CCC(=O)N1CCc3ccccc3C1)CCO2`, the inhibition entry is “inactive”.

With `CN(CCC(=O)Nc1cc(S(=O)(=O)N(C)C)ccc1Cl)CC(=O)Nc1ccc(F)cc1`, the inhibition is 42% (active).

`Cc1cc2ccccn2c1C(=O)c1cccc(S(=O)(=O)N2CCOCC2)c1`: the inhibition entry was “inactive”.

On to `O=C(Nc1cc(Cl)cc(Cl)c1)C(NCCCO)c1ccccc1` (stereo not drawn), for which the inhibition is 29% (active).

On to `O=C(NCc1ccccc1)C1=C[C@@H](C2CCCCC2)C[C@@H](OCc2ccc(CO)cc2)O1`, for which the inhibition result was “inactive”.

Turning to `O=C(Cc1ccccc1)n1nc(-c2ccccc2)nc1NCc1ccco1`, the inhibition is 33% (active).

Take `CCOC(=O)c1c(NC(=O)CCCN2CCOCC2)sc2c1CC(C)(C)OC2`: the inhibition entry is “inactive”.

Consider `COc1ccc(C(=O)NN2C(=O)C3C(c4ccccc4)C=CC(c4ccccc4)C3C2=O)cc1` (stereo not drawn), for which the inhibition result was “inactive”.

Take `COc1ccccc1C(c1nnnn1C(C)(C)C)N1CCN(Cc2ccccc2)CC1` (stereo not drawn): the inhibition is 37.5% (active).

In the case of `C/C(=N\NC(=S)Nc1ccc(C)cc1)c1cc2ccccc2o1`, the inhibition result is “inactive”.

`COc1cccc2sc(NNC(=O)c3nc4ccccc4s3)nc12`: the inhibition result is “inactive”.

Regarding `CCCCCC(O)c1cccc(OCc2ccc3ccccc3n2)c1` (stereo not drawn), the inhibition was 38.5% (active).

As to `Cc1ccc(SCC(=O)c2cc(C)c(OC(=S)N(C)C)c(C)c2)cc1`, the inhibition is 34% (active).

Take `O=C(NCCc1ccccc1)c1ccc2c(c1)N(Cc1ccccc1)CCS2`: the inhibition was 29% (active).

As for `O=C(Nn1c(SCc2ccc([N+](=O)[O-])cc2)nc2ccccc2c1=O)c1ccc(F)cc1`, the inhibition result was “inactive”.

On to `COc1ccc(C2Nc3ccccc3C(=O)N2Cc2ccccc2)cc1Cn1nnc2ccccc21` (stereo not drawn), for which the inhibition was 39% (active).

In the case of `COc1ccc(C(=O)C2CCCN(Cc3ccc4nonc4c3)C2)c(C)c1` (stereo not drawn), the inhibition entry is “inactive”.

Turning to `COc1cccc(COc2ccc(N(C)S(=O)(=O)c3ccccc3)cc2)c1`, the inhibition was 49.5% (active).

Take `CC1CCN(C(=S)c2ccc(-c3ccc(Cl)cc3Cl)o2)CC1`: the inhibition entry is “inactive”.

On to `O=C(CC(NC(=O)c1ccccc1)c1ccccc1)Nc1ccc(F)c(F)c1` (stereo not drawn), for which the inhibition was 37% (active).

As for `COc1ccc(NC(=O)CN(C)CC(=O)Nc2cccc(C(F)(F)F)c2)cc1`, the inhibition entry was “inactive”.

Turning to `COc1ccc(C(=O)C2CCCN(C(=O)c3ccc(OC)o3)C2)c(C)c1` (stereo not drawn), the inhibition result is “inactive”.

In the case of `CCCOc1ccc2c3c(c(=O)oc2c1OCCC)CCC3`, the inhibition is 48.5% (active).

Turning to `CN(CCOc1ccccc1)C(=O)c1cc(COc2c(F)cccc2F)on1`, the inhibition entry was “inactive”.

With `O=C(Nc1ccc2c(c1)CCC2)c1cccc(S(=O)(=O)Nc2ccccc2Cl)c1`, the inhibition result is “inactive”.

On to `Cc1ccccc1CSc1nnc(CCCCCNC(=O)OC(C)(C)C)o1`, for which the inhibition was 22% (active).

In the case of `COC(=O)c1cc(NC2c3ccccc3C(=O)N2c2ccc(Cl)cn2)cc(C(=O)OC)c1` (stereo not drawn), the inhibition was 28.5% (active).

On to `O=[N+]([O-])c1ccc(N2CCN(CC(O)COc3ccccc3)CC2)cc1` (stereo not drawn), for which the inhibition result is “inactive”.

As to `CCC1(C)Cc2c(sc3[nH]c(=S)n(Cc4ccccc4)c(=O)c23)CO1` (stereo not drawn), the inhibition result is “inactive”.

Turning to `COc1ccc(C2CC(c3cccs3)=NN2c2ccccc2)cc1` (stereo not drawn), the inhibition was 34% (active).

Regarding `COCCNc1cc(-c2ccccc2)nc2cc(-c3cccc(F)c3)nn12`, the inhibition is 30% (active).

As for `O=C(NCc1ccco1)c1ccc(NS(=O)(=O)c2cccc([N+](=O)[O-])c2)cc1`, the inhibition entry is “inactive”.

On to `CCOC(=O)[C@@H]1[C@H]2COc3ccc(Br)cc3[C@H]2N2C(=O)N(c3ccc(Cl)cc3)C(=O)[C@@]12C`, for which the inhibition was 36% (active).

Turning to `Fc1ccc(Cn2nnnc2C(c2cccs2)N2CCCCCC2)cc1` (stereo not drawn), the inhibition is 30.5% (active).

On to `Cc1ccc(NC2CCCN(C(=O)CCC3(C)CC3)C2)cc1C` (stereo not drawn), for which the inhibition result was “inactive”.

With `COc1ccc(/C=C2\CCc3ccccc3C2=O)c(OC)c1OC`, the inhibition result is “inactive”.

For the molecule `COc1cc(Cl)ccc1OCc1cc(C(=O)N2CC[C@@H]3CCCC[C@H]3C2)no1`, the inhibition result was “inactive”.

On to `CCOC(=O)C(C)n1cnc2scc(-c3ccc(C)c(C)c3)c2c1=O` (stereo not drawn), for which the inhibition entry was “inactive”.

Take `CCCCCCCCn1c2c(c(=N)c3c1CCC3)CCCC2`: the inhibition is 27% (active).

As to `CCCCCCCCCCOC(=O)Cn1c(COc2cccc(OC)c2)[n+](C)c2ccccc21`, the inhibition was 28% (active).

Regarding `O=C(Nc1ccc(S(=O)(=O)N2CCCCC2)cc1)C1CCN(C(=O)c2ccc(F)cc2)CC1`, the inhibition result was “inactive”.

With `COc1ccc(C(CCN(Cc2ccc(OC)c(OC)c2)C(=O)CCl)c2ccccc2)cc1` (stereo not drawn), the inhibition result was “inactive”.

As to `COc1ccc(C(=O)Nc2ccccc2C(=O)N/N=C/c2ccccc2OC)cc1`, the inhibition is 31% (active).

As for `CCOc1ccc(OCc2ccc(C(=O)Nc3cccc(C)n3)o2)cc1`, the inhibition result is “inactive”.

For the molecule `CC1=NN(c2cccc(Cl)c2)C(=O)C12CC(C)=C(C)CS2` (stereo not drawn), the inhibition is 40.5% (active).

Turning to `CCCC(=O)n1nc(NCc2ccc(OC)cc2)nc1NCc1ccc(OC)cc1`, the inhibition result was “inactive”.
